Reference: PubChem BioAssay AID1159580 (chemical genetic matrix, 2015)
“And” between values parts separate entries of the source, which are not always exact repeats. Equal entries are not always repeated. The whole screen tested about 5,500 compounds, of which about 2,000 (36%) were called active. Roughly 18% stayed inconclusive and do not appear here. Cut-off read from the data, not from the text of the source: active = normalized growth mostly below about 0.91 (no sharp cut-off); inconclusive = no clear call, values can overlap the other calls; inactive = mostly above about 0.92. This is one part of the list.

Test: chemical genetic growth profiling, strain panel (AID 1159580);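 note: tested at 20 µM; growth read once vehicle control cultures reached saturation at 30 °C; 1 = growth at the plate median or of vehicle wells; lower values mean less growth of the strain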
Conditions: S. cerevisiae deletion strains, growth OD

Measured: normalized growth

C=C1C[C@]23C[C@@]1(O)CC[C@H]2[C@@]12C=C[C@H](O)[C@@](C)(C(=O)O1)[C@H]2[C@@H]3C(=O)O
inactive: locus YAL013W, strain DEP1, stronger effect = lower value 0.998 | locus YAL021C, strain ccr4, stronger effect = lower value 0.976 | locus YAL026C, strain drs2, stronger effect = lower value 1.04 | locus YAL030W, strain snc1, stronger effect = lower value 1.03 | locus YBL061C, strain skt5, stronger effect = lower value 1.02 | locus YBR009C, strain hhf1, stronger effect = lower value 1.02 | locus YBR021W, strain FUR4, stronger effect = lower value 1.01 | locus YBR023C, strain chs3, stronger effect = lower value 1.02 | locus YBR171W, strain sec66, stronger effect = lower value 1.03 | locus YBR229C, strain ROT2, stronger effect = lower value 0.956 | locus YBR231C, strain swc5, stronger effect = lower value 1.03 | locus YBR279W, strain paf1, stronger effect = lower value 1.02 | locus YCL011C, strain gbp2, stronger effect = lower value 1.03 | locus YCL016C, strain dcc1, stronger effect = lower value 0.997 | locus YCL029C, strain bik1, stronger effect = lower value 0.984 | locus YCL069W, strain vba3, stronger effect = lower value 1.03 | locus YCR088W, strain abp1, stronger effect = lower value 1.02 | locus YDL005C, strain med2, stronger effect = lower value 1.03 | locus YDL035C, strain GPR1, stronger effect = lower value 0.982 | locus YDL040C, strain nat1, stronger effect = lower value 1.03 | locus YDL074C, strain BRE1, stronger effect = lower value 1.02 | locus YDL101C, strain DUN1, stronger effect = lower value 0.999 | locus YDL134C, strain PPH21, stronger effect = lower value 1.03 | locus YDL185W, strain tfp1, stronger effect = lower value 0.978 | locus YDL192W, strain arf1, stronger effect = lower value 0.986 | locus YDR001C, strain nth1, stronger effect = lower value 1.03 | locus YDR069C, strain doa4, stronger effect = lower value 1.03 | locus YDR101C, strain arx1, stronger effect = lower value 0.967 | locus YDR137W, strain rgp1, stronger effect = lower value 1.03 | locus YDR150W, strain NUM1, stronger effect = lower value 0.996 | locus YDR159W, strain sac3, stronger effect = lower value 1.04 | locus YDR162C, strain NBP2, stronger effect = lower value 0.976 | locus YDR195W, strain ref2 1 | locus YDR297W, strain sur2, stronger effect = lower value 1.02 | locus YDR318W, strain mcm21, stronger effect = lower value 0.984 | locus YDR334W, strain swr1, stronger effect = lower value 1.02 | locus YDR335W, strain msn5, stronger effect = lower value 1.02 | locus YDR388W, stronger effect = lower value 0.998 | locus YDR392W, strain spt3, stronger effect = lower value 0.885 | locus YDR502C, strain sam2, stronger effect = lower value 1.03 | locus YEL003W, strain gim4, stronger effect = lower value 1.02 | locus YEL037C, strain rad23, stronger effect = lower value 1.02 | locus YEL061C, strain CIN8 (second series), stronger effect = lower value 1.02 | locus YEL061C, strain CIN8, stronger effect = lower value 1 | locus YER015W, strain faa2, stronger effect = lower value 1.02 | locus YER016W, strain bim1, stronger effect = lower value 1.03 | locus YER110C, stronger effect = lower value 0.98 | locus YER111C, strain swi4, stronger effect = lower value 1 | locus YER155C, strain BEM2 (second series), stronger effect = lower value 1 | locus YER155C, strain BEM2, stronger effect = lower value 0.991 | locus YER167W, strain BCK2, stronger effect = lower value 0.989 | locus YFR010W, strain ubp6, stronger effect = lower value 1.03 | locus YGL078C, strain dbp3, stronger effect = lower value 1.02 | locus YGL086W, strain mad1, stronger effect = lower value 1.01 | locus YGL167C, strain pmr1, stronger effect = lower value 1.03 | locus YGL173C, strain kem1, stronger effect = lower value 1.05 | locus YGL227W, strain vid30, stronger effect = lower value 1.02 | locus YGL240W, strain doc1, stronger effect = lower value 1.02 | locus YGL248W, strain PDE1, stronger effect = lower value 1.01 | locus YGL253W, strain hxk2, stronger effect = lower value 1.05 | locus YGR135W, strain pre9, stronger effect = lower value 1.07 | locus YGR252W, strain gcn5, stronger effect = lower value 1.05 | locus YHR013C, strain ard1, stronger effect = lower value 1.02 | locus YHR027C, strain rpn1, stronger effect = lower value 1.03 | locus YHR030C, strain SLT2, stronger effect = lower value 0.996 and 1 | locus YHR079C, strain IRE1 (second series), stronger effect = lower value 0.998 | locus YHR079C, strain IRE1, stronger effect = lower value 0.998 | locus YHR094C, strain hxt1, stronger effect = lower value 0.991 | locus YHR129C, strain ARP1, stronger effect = lower value 0.998 | locus YHR142W, strain chs7, stronger effect = lower value 1.04 | locus YHR200W, strain rpn10, stronger effect = lower value 1.01 | locus YIL066C, strain RNR3, stronger effect = lower value 0.98 | locus YIL073C, strain SPO22, stronger effect = lower value 1.07 | locus YIL125W, strain kgd1, stronger effect = lower value 1 | locus YIR030C, strain dcg1, stronger effect = lower value 0.994 | locus YJL092W, strain hpr5, stronger effect = lower value 1.02 | locus YJL095W, strain BCK1 (second series), stronger effect = lower value 1.02 | locus YJL095W, strain BCK1, stronger effect = lower value 1.06 and 1.01 | locus YJL115W, strain asf1, stronger effect = lower value 1.02 | locus YJL129C, strain trk1, stronger effect = lower value 1.04 | locus YJL134W, strain LCB3, stronger effect = lower value 0.99 | locus YJL154C, strain vps35, stronger effect = lower value 1.03 | locus YJL164C, strain tpk1, stronger effect = lower value 1.01 | locus YJL166W, strain qcr8, stronger effect = lower value 1.03 | locus YJL168C, strain set2, stronger effect = lower value 1.01 | locus YJL187C, strain SWE1 (second series), stronger effect = lower value 1.01 | locus YJL187C, strain SWE1, stronger effect = lower value 1.03 | locus YJR043C, strain POL32, stronger effect = lower value 0.96 | locus YJR066W, strain TOR1, stronger effect = lower value 0.962 | locus YKL009W, strain mrt4, stronger effect = lower value 1.03 | locus YKL068W, stronger effect = lower value 1 | locus YKL085W, strain MDH1 (second series), stronger effect = lower value 0.99 | locus YKL085W, strain MDH1, stronger effect = lower value 0.99 | locus YKL160W, strain elf1, stronger effect = lower value 0.998 | locus YKR001C, strain vps1, stronger effect = lower value 1.01 | locus YKR026C, strain gcn3, stronger effect = lower value 1.02 | locus YKR091W, strain srl3, stronger effect = lower value 1.03 | locus YLL001W, strain dnm1, stronger effect = lower value 0.986 | locus YLL026W, stronger effect = lower value 1.02 | locus YLL041C, strain sdh2, stronger effect = lower value 1.02 | locus YLR027C, strain aat2, stronger effect = lower value 1.03 | locus YLR039C, strain RIC1, stronger effect = lower value 0.989 | locus YLR058C, strain SHM2, stronger effect = lower value 0.98 | locus YLR102C, strain apc9, stronger effect = lower value 0.995 | locus YLR113W, strain HOG1, stronger effect = lower value 0.998 | locus YLR221C, strain rsa3, stronger effect = lower value 1.04 | locus YLR258W, strain gsy2, stronger effect = lower value 1.02 | locus YLR262C, strain YPT6 (second series), stronger effect = lower value 1.03 | locus YLR268W, strain sec22, stronger effect = lower value 0.97 | locus YLR320W, strain mms22, stronger effect = lower value 1.05 | locus YLR342W, strain FKS1, stronger effect = lower value 1.03 | locus YLR357W, strain rsc2, stronger effect = lower value 0.994 | locus YLR370C, strain arc18, stronger effect = lower value 1.02 | locus YLR371W, strain rom2, stronger effect = lower value 0.992 | locus YLR384C, strain iki3, stronger effect = lower value 1.04 | locus YLR418C, strain cdc73, stronger effect = lower value 1.09 | locus YML016C, strain PPZ1, stronger effect = lower value 0.984 | locus YML032C, strain rad52, stronger effect = lower value 0.984 | locus YML120C, strain ndi1, stronger effect = lower value 1.01 | locus YML124C, strain tub3, stronger effect = lower value 0.984 | locus YMR058W, strain fet3, stronger effect = lower value 1.03 | locus YMR078C, strain ctf18, stronger effect = lower value 0.999 | locus YMR125W, strain sto1, stronger effect = lower value 1.01 | locus YMR129W, stronger effect = lower value 1.02 | locus YMR205C, strain PFK2, stronger effect = lower value 1.02 | locus YMR223W, strain ubp8, stronger effect = lower value 1.01 | locus YMR231W, strain pep5, stronger effect = lower value 1.01 | locus YMR263W, strain SAP30, stronger effect = lower value 0.994 | locus YMR307W, strain GAS1, stronger effect = lower value 0.969 | locus YNL067W, strain RPL9B, stronger effect = lower value 1 | locus YNL071W, strain lat1, stronger effect = lower value 1.02 | locus YNL128W, strain TEP1, stronger effect = lower value 0.976 | locus YNL153C, strain GIM3, stronger effect = lower value 1.02 | locus YNL183C, strain NPR1, stronger effect = lower value 0.958 | locus YNL209W, strain ssb2, stronger effect = lower value 1.03 | locus YNL233W, strain BNI4, stronger effect = lower value 1.04 | locus YNL248C, strain rpa49, stronger effect = lower value 1.05 | locus YNL250W, strain rad50, stronger effect = lower value 0.998 | locus YNL271C, strain bni1, stronger effect = lower value 0.982 | locus YNL298W, strain CLA4, stronger effect = lower value 0.987 | locus YNL307C, strain MCK1, stronger effect = lower value 1.01 | locus YNL322C, strain KRE1 (second series), stronger effect = lower value 1 | locus YNR049C, strain mso1, stronger effect = lower value 1.02 | locus YNR052C, strain pop2, stronger effect = lower value 1.03 | locus YOL006C, strain TOP1, stronger effect = lower value 0.967 | locus YOL012C, strain htz1 1.07 | locus YOL147C, strain pex11, stronger effect = lower value 0.99 | locus YOR001W, strain rrp6, stronger effect = lower value 1.04 | locus YOR061W, strain CKA2, stronger effect = lower value 0.962 | locus YOR069W, strain VPS5, stronger effect = lower value 0.996 | locus YOR070C, strain gyp1, stronger effect = lower value 1.01 | locus YOR080W, strain dia2, stronger effect = lower value 1 | locus YOR083W, strain WHI5, stronger effect = lower value 0.997 | locus YOR106W, strain vam3, stronger effect = lower value 0.982 | locus YOR136W, strain idh2, stronger effect = lower value 0.989 | locus YOR144C, strain elg1, stronger effect = lower value 0.991 | locus YOR184W, strain ser1, stronger effect = lower value 0.954 | locus YOR231W, strain MKK1, stronger effect = lower value 0.98 | locus YOR265W, strain rbl2, stronger effect = lower value 1.02 | locus YOR270C, strain vph1, stronger effect = lower value 1.11 | locus YOR290C, strain snf2, stronger effect = lower value 0.985 | locus YOR316C, strain cot1, stronger effect = lower value 0.984 | locus YPL051W, strain arl3, stronger effect = lower value 0.992 | locus YPL078C, strain atp4, stronger effect = lower value 0.995 | locus YPL106C, strain sse1, stronger effect = lower value 0.993 | locus YPL240C, strain hsp82, stronger effect = lower value 1.01 | locus YPL241C, strain CIN2, stronger effect = lower value 0.997 | locus YPL256C, strain CLN2, stronger effect = lower value 0.992 | locus YPR119W, strain clb2, stronger effect = lower value 1.01 | locus YPR141C, strain kar3, stronger effect = lower value 0.981 | locus YPR163C, strain tif3, stronger effect = lower value 0.989 | locus YPR167C, strain met16, stronger effect = lower value 1.01 | strain wtn01, stronger effect = lower value 0.974
